Screening data (PubChem)
A3G deaminase = inhibitors of human APOBEC3G DNA deaminase; Q9HC16; AID 493012; 330,000 compounds, 0.28% hits; recombinant A3G, ssDNA deamination FAM/TAMRA fluorescence; inhibition, % at 20 µM;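 active = inhibition of at least 40% at 20 µM, with no more than 30% in the related APOBEC3A deaminase screen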;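 note: plate controls were DMSO wells with A3G for no effect and wells lacking A3G enzyme for full effect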
Target sequence (Q9HC16 whole entry, looked up): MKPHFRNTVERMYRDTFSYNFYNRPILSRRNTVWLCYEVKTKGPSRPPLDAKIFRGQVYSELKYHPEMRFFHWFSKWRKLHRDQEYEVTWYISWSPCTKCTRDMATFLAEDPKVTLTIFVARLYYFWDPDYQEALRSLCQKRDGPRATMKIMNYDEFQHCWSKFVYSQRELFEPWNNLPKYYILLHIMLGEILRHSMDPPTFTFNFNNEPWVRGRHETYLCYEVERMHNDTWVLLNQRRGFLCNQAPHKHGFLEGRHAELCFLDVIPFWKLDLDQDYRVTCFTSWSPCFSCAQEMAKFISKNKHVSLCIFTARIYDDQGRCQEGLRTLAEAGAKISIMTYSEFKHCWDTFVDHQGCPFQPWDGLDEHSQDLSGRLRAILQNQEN
CR mimetic SO = caloric restriction mimetics inhibiting age-related superoxide in yeast | S. cerevisiae aged cells, superoxide DHE fluorescence; active compounds read low | superoxide response (% of plate mean), % at 10 µM | 330,000 compounds, 0.18% hits;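 active = superoxide response under a set limit, about three screen SD below normal, cut at about 65% in these data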;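 note: yeast aged for seven days with compound at 30 °C before DHE staining; 100% = average MFI of all compound-treated wells on the plate with controls excluded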
PfM18AAP inh = PfM18AAP enzyme inhibition; inhibition, % at 7.35 µM; AID 1822; 290,000 compounds, 1.2% hits; recombinant PfM18AAP, H-Glu-NHMec fluorogenic cleavage;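 active = inhibition above the campaign mean inhibition over all tested compounds plus 3 SD, cut at about 28% in these data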;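 note: 0% = plate median of test compound wells and 100% = 2 mM ZnCl2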
APOBEC3A inh = blocks human APOBEC3A ssDNA deamination; P31941; recombinant A3A, FAM/TAMRA ssDNA deamination fluorescence; inhibition, % at 20 µM; 330,000 compounds, 0.41% hits; AID 493011;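 active = at least 40% inhibition at 20 µM here, with at most 30% in a related deaminase screen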;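 note: plate controls were A3A with DMSO for no effect and wells lacking A3A enzyme for full effect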
Target sequence (P31941 whole entry, looked up): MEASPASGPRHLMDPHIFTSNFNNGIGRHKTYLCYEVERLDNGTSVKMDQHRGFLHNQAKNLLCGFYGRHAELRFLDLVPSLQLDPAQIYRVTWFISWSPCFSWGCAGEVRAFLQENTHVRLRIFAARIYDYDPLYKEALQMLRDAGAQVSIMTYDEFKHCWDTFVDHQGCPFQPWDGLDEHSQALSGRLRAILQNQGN
PfGluPho inh = PfG6PD (Plasmodium falciparum) enzyme inhibition | PfGluPho enzyme, NADPH resazurin-diaphorase fluorescence | inhibition, % at 20 µM | 350,000 compounds, 0.78% hits;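 active = inhibition reaching at least a set limit at 20 µM in the primary screen, cut at about 59% in these data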;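 note: 0% = DMSO wells with substrate and 100% = DMSO wells lacking glucose-6-phosphate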
PfG6PD confirm = PfG6PD inhibition, single-dose confirmed | inhibition, % at 20 µM | shares compounds with PfGluPho inh | recombinant PfGluPho, NADPH-diaphorase-resazurin fluorescence | 2,400 compounds, 34% hits;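 active = inhibition of at least 50% at 20 µM in any single replicate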;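 note: 0% = DMSO with substrate and 100% = DMSO lacking glucose-6-phosphate substrate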
Diaphorase 10uM = diaphorase inhibition or oxidation at 10 uM NADPH; diaphorase-coupled resazurin reduction, fluorescence, NADPH 10 uM; AID 504862; 820 compounds, 39% hits; inhibition, % at 20 µM; shares compounds with PfGluPho inh;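 active = average inhibition reaching 50% or more with the compound at 20 µM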;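 note: resorufin red fluorescence formed as diaphorase reduces resazurin using NADPH; 0% = DMSO with enzyme and 100% = DMSO without enzyme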
Diaph ctr 30uM = inhibits diaphorase or oxidizes, flagging false PfG6PD hits | 820 compounds, 29% hits | shares compounds with PfGluPho inh | inhibition, % at 20 µM | Diaphorase/resazurin coupled assay, resorufin fluorescence, 30 uM NADPH;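 active = inhibition averaging 50% or more, tested at 20 µM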;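 note: 0% = DMSO with enzyme and 100% = DMSO wells lacking diaphorase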
Numbers without * were called inactive. This is a sample that favours compounds with a hit; in the whole collection about 2.4% have one here.

Screening O=C1C=CC(=O)c2c(O)c(N3CCN(CCOCCO)CC3)c(Br)c(O)c21 returned PfGluPho inh 115*, PfG6PD confirm 87*, Diaphorase 10uM 61* and Diaph ctr 30uM 53*.
For Cc1ccc(NC(=O)C(=O)NCCCN2CC(C(=O)O)CC2=O)cc1 (stereo unspecified) the results were A3G deaminase -7, CR mimetic SO 102, PfM18AAP inh -7, APOBEC3A inh -1 and PfGluPho inh 2.
Screening COc1ccc(C)cc1Nc1n[n+](-c2ccccc2)c(-c2c(Cl)cccc2Cl)s1 returned A3G deaminase -7, CR mimetic SO 90, PfM18AAP inh 20, APOBEC3A inh -1, PfGluPho inh 73* and PfG6PD confirm 40.
For COc1ccc(CCn2c(NN=C3CCCCC3)nc3c2c(=O)[nH]c(=O)n3C)cc1 the results were A3G deaminase -4, CR mimetic SO 92, PfM18AAP inh 21, APOBEC3A inh 0, PfGluPho inh 106*, PfG6PD confirm 81*, Diaphorase 10uM -8 and Diaph ctr 30uM -5.
For CSCc1c(C(=O)Nc2ccc3c(c2)OCO3)oc2ccccc12 the results were A3G deaminase -10, CR mimetic SO 88, PfM18AAP inh 8, APOBEC3A inh -1, PfGluPho inh 68* and PfG6PD confirm 3.
CCCC(C(=O)Nc1ccc(C)c(S(=O)(=O)N2CCOCC2)c1)c1ccccc1 (stereo unspecified) was read as A3G deaminase -6, CR mimetic SO 104, APOBEC3A inh -2 and PfGluPho inh 10.
For C[C@@H]1CN([C@H](C)CO)C(=O)CCCn2nncc2CO[C@H]1CN(C)C(=O)Nc1ccc(N2CCN(C)CC2)cc1 the results were PfGluPho inh -3.
`O=C(c1ccc(Cl)c(S(=O)(=O)N2CCOCC2)c1)N1CCCCCC1` gave A3G deaminase -12, CR mimetic SO 98, PfM18AAP inh 9, APOBEC3A inh -3 and PfGluPho inh -7.
`CC(=O)c1c(C)[nH]c(C(=O)N2CCN(c3ccccn3)CC2)c1C` gave A3G deaminase -1, CR mimetic SO 88, PfM18AAP inh -1, APOBEC3A inh 2 and PfGluPho inh 3.
O=C1c2ccccc2C(Nc2ccc3c(c2)OCO3)N1Cc1ccco1 (stereo unspecified) was read as A3G deaminase 16, CR mimetic SO 80, PfM18AAP inh 18, APOBEC3A inh 3, PfGluPho inh 61* and PfG6PD confirm 39.
Cc1cn(CC(=O)NCC2CCCO2)c(=O)[nH]c1=O (stereo unspecified) was read as PfGluPho inh -11.
O=C(O)C1c2ccccc2Cc2ccccc21 was read as PfGluPho inh -10.
For Cc1cc(=O)[nH]c2c1cnn2C(C)c1ccccc1 (stereo unspecified) the results were A3G deaminase -3, CR mimetic SO 91, PfM18AAP inh 4, APOBEC3A inh 1 and PfGluPho inh 3.
For Cc1ccc(C(=O)c2coc3c2C(=O)C(=O)c2ccccc2-3)cc1 the results were A3G deaminase 3, CR mimetic SO 106, PfM18AAP inh 10, APOBEC3A inh -10, PfGluPho inh 110*, PfG6PD confirm 110*, Diaphorase 10uM 93* and Diaph ctr 30uM 100*.
CCN(Cc1ccc(OC)c(F)c1)C(C)C(=O)Nc1ccc(S(=O)(=O)N2CCCC2)cc1 (stereo unspecified) was read as A3G deaminase -10, CR mimetic SO 100, APOBEC3A inh 6 and PfGluPho inh 7.
Screening CCN(CC)S(=O)(=O)c1ccc(NC2=NS(=O)(=O)c3ccccc32)cc1 returned A3G deaminase -2, CR mimetic SO 97, PfM18AAP inh 4, APOBEC3A inh -5 and PfGluPho inh 14.
Screening c1n[nH]c(NC2=NCCC2)n1 returned A3G deaminase -2, CR mimetic SO 99, PfM18AAP inh 4, APOBEC3A inh 2 and PfGluPho inh -15.
Screening Cc1cccc(CN2CCN(C(C)C(=O)NC(C)c3ccccc3)CC2)c1 (stereo unspecified) returned A3G deaminase 1, CR mimetic SO 104, PfM18AAP inh 3, APOBEC3A inh 1 and PfGluPho inh -3.
`COc1ccc(S(=O)(=O)NCC(=O)NCCc2ccc(OC)c(OC)c2)cc1` gave A3G deaminase -2, CR mimetic SO 109, APOBEC3A inh 4 and PfGluPho inh 5.
Screening Cn1c(=O)c([N+](=O)[O-])c(-n2cnc3ccccc32)c2ccccc21 returned A3G deaminase -2, CR mimetic SO 104, PfM18AAP inh -12, APOBEC3A inh 2 and PfGluPho inh -5.
O=S(=O)(Nc1c(O)ccc2ccccc12)c1ccccc1 was read as A3G deaminase 7, CR mimetic SO 106, APOBEC3A inh 2, PfGluPho inh 75*, PfG6PD confirm 52*, Diaphorase 10uM 25 and Diaph ctr 30uM 22.
`COc1ccc(-c2c(-c3cc(OC)cc(OC)c3)n(C)c3ccc(-c4ccc5[nH]ccc5c4)cc23)cc1` gave A3G deaminase -8, CR mimetic SO 96, APOBEC3A inh -8 and PfGluPho inh -5.
Brc1ccc2nc(-c3c[nH]c4ccccc34)cn2c1 was read as A3G deaminase -18, CR mimetic SO 94, PfM18AAP inh -1, APOBEC3A inh -6, PfGluPho inh 93* and PfG6PD confirm 32.
CSCCC(NC(=O)c1ccco1)C(=O)NCc1ccc2c(c1)OCO2 (stereo unspecified) was read as A3G deaminase -10, APOBEC3A inh -4 and PfGluPho inh -5.
CCOC(=O)c1ccc(-n2c(N)c(C(=O)NCc3ccco3)sc2=S)cc1 was read as A3G deaminase 13, CR mimetic SO 129, PfM18AAP inh 10, APOBEC3A inh 0, PfGluPho inh 83* and PfG6PD confirm 38.
COc1cc(C(=O)NCC(c2cccs2)N2CCOCC2)c([N+](=O)[O-])cc1OC (stereo unspecified) was read as A3G deaminase -9, CR mimetic SO 98, APOBEC3A inh -3 and PfGluPho inh 17.
Screening CC(=O)c1cccc(NC(=O)c2cnn(-c3ccccc3)c2C)c1 returned A3G deaminase 4, CR mimetic SO 93, PfM18AAP inh -15, APOBEC3A inh -1, PfGluPho inh 75*, PfG6PD confirm 51*, Diaphorase 10uM 41 and Diaph ctr 30uM 35.
Screening O=[N+]([O-])c1c(NCCCO)cc(Sc2nc3ccccc3s2)c2nonc12 returned A3G deaminase 21, CR mimetic SO 104, PfM18AAP inh -45, APOBEC3A inh -5, PfGluPho inh 77*, PfG6PD confirm 54*, Diaphorase 10uM -2 and Diaph ctr 30uM -2.
Screening CN(Cc1ccccc1)S(=O)(=O)c1nnc(NC(=O)c2ccc(F)cc2)s1 returned A3G deaminase -4, CR mimetic SO 102, PfM18AAP inh 2, APOBEC3A inh -4, PfGluPho inh 78* and PfG6PD confirm 22.
O=C(NCC1CCCO1)C1CCN(S(=O)(=O)c2ccc(Br)cc2)CC1 (stereo unspecified) was read as A3G deaminase 6, CR mimetic SO 84, PfM18AAP inh 1, APOBEC3A inh 2 and PfGluPho inh 3.
